Results filed as inconclusive are left out. A call without a number means that no potency is given here. Active and inactive are the calls of the source. Unless noted, the call rests on the fitted dose curve; in most records, active means well fitted curve in the direction sought with a large enough effect; inconclusive means small, poorly fitted or top-dose-only effect, or another doubt; inactive means no such curve, though single readings can be large; an effect the other way counts as inactive or inconclusive.
How the values were obtained:
[1] = target: Cytochrome P450 2C9 (Homo sapiens) (UniProt P11712); assay: Cytochrome P450 family 2 subfamily C member 9 (CYP2C9) small molecule antagonists: luciferase biochemical (cell-free) qHTS assay (AID 1645842; active means well fitted curve in the direction sought with a large enough effect in the repeat runs; an effect the other way counts as inactive or inconclusive; further: nearly all actives have a fitted effect of over 55% in size); conditions: P450-Glo CYP2C9 enzyme assay, luciferin luminescence; series mostly up to 57.4 µM
Procedure, shortened: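 Luminescence, after 20 min with luciferin detection reagent, reflected CYP2C9 turnover during a 1 h NADPH-driven reaction at 37C. Enzyme-substrate mix contained 0.4% bovine serum albumin and was preincubated with compound 10 min at room temperature.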

[2] = Primary qHTS for inhibitors of nuclear receptor binding SET domain protein 2 (NSD2) in an isogenic RCH-ACV NSD2 p.E1099K mutant (9B) (AID 1645876); conditions: RCH-ACV NSD2 E1099K (9B) viability, CellTiter-Glo, 72 h; series mostly up to 44.9 µM; further: nearly all actives have a fitted effect of over 70% in size
[3] = Primary qHTS for inhibitors of nuclear receptor binding SET domain protein 2 (NSD2) in an RCH-ACV wild type WT cells (2C) (AID 1645877); conditions: RCH-ACV (leukaemia line) NSD2 WT (2C) viability, CellTiter-Glo, 72 h; series mostly up to 44.9 µM; further: nearly all actives have a fitted effect of over 70% in size; further: potency means the concentration at half of the fitted maximal effect
[4] = target: Cytochrome P450 2D6 (Homo sapiens) (UniProt P10635); assay: Cytochrome P450 family 2 subfamily D member 6 (CYP2D6) small molecule antagonists: luciferase biochemical (cell-free) qHTS assay (AID 1645840; active means well fitted curve in the direction sought with a large enough effect in the repeat runs; an effect the other way counts as inactive or inconclusive; further: nearly all actives have a fitted effect of over 55% in size); conditions: P450-Glo CYP2D6 enzyme, luciferin luminescence, 1 h; series mostly up to 57.4 µM
Procedure, shortened: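 P450-Glo luminescent screen: recombinant CYP2D6 enzyme–proluciferin substrate mix preincubated with compound 10 min at room temperature, then NADPH regeneration added for 1 h at room temperature. Detection reagent added for 20 min; luciferin light read as relative luminescence units.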

[5] = target: Calcium and integrin-binding protein 1 (Homo sapiens) (UniProt Q99828); assay: Primary qHTS for Identification of Calcium Integrin Binding Protein 1 (CIB1) Competitor (AID 1508620); conditions: CIB1-GST / FITC-alphaIIb peptide fluorescence polarization; series mostly up to 57.7 µM;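 further: GST tagged CIB1 binding a fluorescein labelled alphaIIb integrin peptide tracer; top concentration of the series differs between compounds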
Procedure, shortened: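 Fluorescence polarization competition: GST-tagged CIB1 (1 uM final) preincubated with compound 15 min at room temperature, then FITC-labelled alphaIIb peptide (100 nM final) added. After 15 min at room temperature, polarization read at Ex 480/Em 540.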

Chain of Cytochrome P450 2C9 (Homo sapiens) (P11712 whole entry, looked up): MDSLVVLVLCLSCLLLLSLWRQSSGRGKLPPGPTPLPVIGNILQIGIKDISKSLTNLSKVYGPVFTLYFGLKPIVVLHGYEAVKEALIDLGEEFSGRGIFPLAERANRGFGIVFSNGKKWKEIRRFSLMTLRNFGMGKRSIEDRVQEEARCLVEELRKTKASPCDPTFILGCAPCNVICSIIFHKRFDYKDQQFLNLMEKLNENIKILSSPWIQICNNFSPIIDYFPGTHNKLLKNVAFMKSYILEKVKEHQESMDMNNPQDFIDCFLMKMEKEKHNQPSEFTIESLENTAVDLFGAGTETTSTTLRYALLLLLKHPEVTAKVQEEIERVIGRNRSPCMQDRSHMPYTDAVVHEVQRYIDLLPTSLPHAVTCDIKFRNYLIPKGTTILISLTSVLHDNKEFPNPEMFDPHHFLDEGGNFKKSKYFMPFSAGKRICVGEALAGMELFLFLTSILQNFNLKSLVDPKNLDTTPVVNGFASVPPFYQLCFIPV
Chain of Calcium and integrin-binding protein 1 (Homo sapiens) (Q99828 whole entry, looked up): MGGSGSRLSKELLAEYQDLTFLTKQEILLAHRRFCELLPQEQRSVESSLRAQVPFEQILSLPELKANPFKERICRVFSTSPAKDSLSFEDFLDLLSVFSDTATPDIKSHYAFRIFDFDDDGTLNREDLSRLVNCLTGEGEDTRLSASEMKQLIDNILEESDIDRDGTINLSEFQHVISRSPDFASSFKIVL
Chain of Cytochrome P450 2D6 (Homo sapiens) (P10635 whole entry, looked up): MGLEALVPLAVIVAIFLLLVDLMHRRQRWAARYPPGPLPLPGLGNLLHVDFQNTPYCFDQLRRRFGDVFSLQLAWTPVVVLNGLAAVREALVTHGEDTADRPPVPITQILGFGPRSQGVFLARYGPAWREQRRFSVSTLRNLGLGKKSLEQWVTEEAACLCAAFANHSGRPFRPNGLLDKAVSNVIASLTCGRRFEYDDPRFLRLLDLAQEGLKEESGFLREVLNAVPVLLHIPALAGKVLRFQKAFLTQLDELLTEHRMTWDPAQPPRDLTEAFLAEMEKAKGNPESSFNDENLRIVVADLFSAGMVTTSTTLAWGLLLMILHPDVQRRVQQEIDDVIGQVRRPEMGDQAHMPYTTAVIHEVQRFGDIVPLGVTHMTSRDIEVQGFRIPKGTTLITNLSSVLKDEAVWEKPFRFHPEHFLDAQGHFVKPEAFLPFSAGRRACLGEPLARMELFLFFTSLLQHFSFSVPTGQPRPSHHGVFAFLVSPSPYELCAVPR

## NC(=O)[C@@H]1CC[C@H](c2ccc(OCc3ccccc3F)cc2)N1
[1]
  Potency: inactive
[2]
  Potency: inactive
[3]
  Potency: inactive

## Oc1ccc2c(-c3c(-c4ccccn4)nn4c3CCC4)ccnc2c1
[4]
  Potency: inactive
[1]
  Potency: inactive

## C=C(CO)C(=O)O[C@H]1C[C@@]23O[C@@H]2CC/C(=C/[C@H]2OC(=O)C(=C)[C@H]12)CO[C@H]3O
[5]
  Potency: inactive
[3]
  Potency: 8.98 µM (active)

Reference: PubChem BioAssay (NCATS)
